# Data: PubChem BioAssay (NCATS)
# Inconclusive results are not listed. A call without a number means that no potency is given here. Activity calls are given as the source filed them. Calls follow the shape of the dose curve; as a rule, active = well fitted curve in the direction sought with a large enough effect; inconclusive = small, poorly fitted or top-dose-only effect, or another doubt; inactive = no such curve, though single readings can be large; an effect the other way counts as inactive or inconclusive.
# Legend:
# [1] = target: M-phase phosphoprotein 8 (Homo sapiens) (UniProt Q99549); test: qHTS Validation Assay for Inhibitors for MPP8 Chromodomain Interactions with Methylated Histone Tails (AID 488949); conditions: AlphaScreen MPP8 binding to H3K9me3 peptide; series mostly up to 114 µM; also: nearly all actives have a fitted effect of over 55% in size; also: potency is read from the fitted curve at half-maximal effect
# M-phase phosphoprotein 8 (Homo sapiens), sequence (Q99549 whole entry, looked up): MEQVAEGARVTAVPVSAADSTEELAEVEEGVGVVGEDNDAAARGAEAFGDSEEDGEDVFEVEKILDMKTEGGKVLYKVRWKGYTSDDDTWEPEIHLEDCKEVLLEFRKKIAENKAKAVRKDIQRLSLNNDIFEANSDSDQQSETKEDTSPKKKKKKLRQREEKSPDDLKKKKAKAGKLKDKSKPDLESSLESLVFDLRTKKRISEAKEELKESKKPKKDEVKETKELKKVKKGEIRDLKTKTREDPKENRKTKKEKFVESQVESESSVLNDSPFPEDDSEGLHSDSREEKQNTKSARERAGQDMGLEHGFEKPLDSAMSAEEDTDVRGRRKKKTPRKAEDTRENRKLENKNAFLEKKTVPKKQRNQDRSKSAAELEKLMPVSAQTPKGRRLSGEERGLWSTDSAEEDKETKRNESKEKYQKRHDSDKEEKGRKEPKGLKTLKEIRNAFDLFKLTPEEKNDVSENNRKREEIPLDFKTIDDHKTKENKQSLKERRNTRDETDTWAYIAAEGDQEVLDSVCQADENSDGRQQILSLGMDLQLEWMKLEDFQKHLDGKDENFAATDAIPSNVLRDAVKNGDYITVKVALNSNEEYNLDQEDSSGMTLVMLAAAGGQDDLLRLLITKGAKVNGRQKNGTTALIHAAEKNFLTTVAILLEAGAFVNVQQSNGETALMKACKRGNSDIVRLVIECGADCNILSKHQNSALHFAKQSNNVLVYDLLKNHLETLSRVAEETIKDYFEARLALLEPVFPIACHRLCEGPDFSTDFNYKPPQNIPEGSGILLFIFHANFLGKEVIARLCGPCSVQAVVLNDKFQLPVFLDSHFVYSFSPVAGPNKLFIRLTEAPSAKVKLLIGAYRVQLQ
# Summary of the method: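 Chemiluminescent proximity assay: histidine-tag capture via nickel acceptor beads, biotin peptide via streptavidin donor beads. Protein and peptide each at 50 nM, pH 7.4, with 30 min incubations at room temperature for complex formation, compound exposure and bead binding.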
# [2] = target: Beta-2 adrenergic receptor (Homo sapiens) (UniProt P07550); test: qHTS validation assay of beta-arrestin-biased ligands of beta2-adrenergic receptor (AID 485366); conditions: cell-based beta-arrestin recruitment to ADRB2, qHTS; series mostly up to 46.1 µM
# Beta-2 adrenergic receptor (Homo sapiens), sequence (P07550 whole entry, looked up): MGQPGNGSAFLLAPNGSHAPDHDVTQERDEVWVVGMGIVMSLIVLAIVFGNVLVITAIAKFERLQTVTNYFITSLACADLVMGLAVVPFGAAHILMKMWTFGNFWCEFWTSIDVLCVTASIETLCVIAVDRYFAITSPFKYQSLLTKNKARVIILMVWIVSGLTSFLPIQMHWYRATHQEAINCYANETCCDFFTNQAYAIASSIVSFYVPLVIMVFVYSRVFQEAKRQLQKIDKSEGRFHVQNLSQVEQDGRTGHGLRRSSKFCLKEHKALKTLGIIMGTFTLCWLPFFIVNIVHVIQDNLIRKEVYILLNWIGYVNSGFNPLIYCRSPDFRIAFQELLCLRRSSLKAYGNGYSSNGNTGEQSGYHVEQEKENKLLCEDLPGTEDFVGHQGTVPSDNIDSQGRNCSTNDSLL
# Summary of the method: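 qHTS, Tango cells, 1500 cells/well, DMEM + 1% FBS. Cpd 18 hr at 37 degrees C. Luciferin/ATP/CoA detection mix, 15 min RT, luminescence read. %Activity from corrected signal; CRC fit, curve class.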
# [3] = Quantitative high throughput screen for delayed death inhibitors of the malarial parasite plastid, 96 hour incubation (AID 488745); conditions: Plasmodium falciparum growth; series mostly up to 28.7 µM; also: nearly all actives have a fitted effect of over 70% in size; also: potency is read from the fitted curve at half-maximal effect
# Summary of the method: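 Two-generation (96 h) exposure of luciferase-reporter P. falciparum in erythrocytes, 2% hematocrit, 0.1% parasitemia final, 37 C, 5% CO2, RPMI 1640 with 0.5% Albumax. Growth inhibition scored by reduced luminescence.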
# [4] = target: Thioredoxin reductase 1, cytoplasmic (Rattus norvegicus) (UniProt O89049); test: qHTS Assay for Substrates of Mammalian Selenoprotein Thioredoxin Reductase 1 (TrxR1) (AID 488772); conditions: purified TrxR1, NADPH consumption substrate assay; series mostly up to 57.1 µM;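 also: a drop in NADPH fluorescence below the no-compound background marks a TrxR1 substrate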
# Thioredoxin reductase 1, cytoplasmic (Rattus norvegicus), sequence (O89049 whole entry, looked up): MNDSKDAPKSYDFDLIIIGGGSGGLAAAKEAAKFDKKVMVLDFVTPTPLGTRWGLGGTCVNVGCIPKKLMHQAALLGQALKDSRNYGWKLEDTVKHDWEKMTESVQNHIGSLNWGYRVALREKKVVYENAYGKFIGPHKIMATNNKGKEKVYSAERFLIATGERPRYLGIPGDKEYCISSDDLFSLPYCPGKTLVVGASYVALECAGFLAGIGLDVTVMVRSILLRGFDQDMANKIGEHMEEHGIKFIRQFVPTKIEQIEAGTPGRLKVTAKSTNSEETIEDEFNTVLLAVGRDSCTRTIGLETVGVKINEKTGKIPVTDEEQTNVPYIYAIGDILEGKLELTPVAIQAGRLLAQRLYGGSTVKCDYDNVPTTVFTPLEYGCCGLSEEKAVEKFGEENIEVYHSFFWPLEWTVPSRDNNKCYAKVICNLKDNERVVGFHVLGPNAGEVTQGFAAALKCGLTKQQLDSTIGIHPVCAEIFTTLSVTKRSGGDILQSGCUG
# Summary of the method: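 In this dual-purpose format, potential substrates are identified from the first fluorescence read after selenite addition, not from the 8-minute delta. Rat enzyme is preincubated with NADPH and then with compound at ~22 deg C.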
# [5] = target: Thioredoxin reductase 1, cytoplasmic (Rattus norvegicus) (UniProt O89049); test: qHTS Assay for Inhibitors of Mammalian Selenoprotein Thioredoxin Reductase 1 (TrxR1) (AID 488773); conditions: purified TrxR1 enzyme activity; series mostly up to 57.1 µM;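 also: drop in NADPH fluorescence over an 8 min run after selenite addition; nearly all actives have a fitted effect of over 40% in size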
# Summary of the method: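 Inhibition is scored from the loss of NADPH fluorescence between first and last reads of an 8-min kinetic run. Selenite (400 uM) was the substrate, added after 15 min compound preincubation at room temperature.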
# [6] = target: Chromobox protein homolog 1 (Homo sapiens) (UniProt P83916); test: qHTS Validation Assay for Inhibitors of HP1-beta Chromodomain Interactions with Methylated Histone Tails (AID 488953); conditions: HP1-beta chromodomain / methylated histone peptide binding assay; series mostly up to 114 µM; also: nearly all actives have a fitted effect of over 50% in size; also: potency is read from the fitted curve at half-maximal effect
# Chromobox protein homolog 1 (Homo sapiens), sequence (P83916 whole entry, looked up): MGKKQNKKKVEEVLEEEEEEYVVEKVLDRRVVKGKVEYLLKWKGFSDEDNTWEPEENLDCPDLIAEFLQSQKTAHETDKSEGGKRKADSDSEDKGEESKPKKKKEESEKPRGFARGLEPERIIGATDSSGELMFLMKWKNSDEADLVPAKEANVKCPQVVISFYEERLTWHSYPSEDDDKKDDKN
# Summary of the method: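 Compounds pinned into a preassembled complex of HP1-beta and trimethyl-K9 histone H3(1-18) biotin peptide (50 nM each; PBS pH 7.4, 0.01% Tween-20). After 30 min, bead-based AlphaScreen detection followed.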
# [7] = target: Transient receptor potential cation channel subfamily V member 1 (Homo sapiens) (UniProt Q8NER1); test: HTS Assay for Compounds that Act as Enhancers of the Vanilloid Receptor 1 (AID 488979); conditions: TRPV1-expressing cells, enhancer of channel activity; series mostly up to 41.7 µM
# Transient receptor potential cation channel subfamily V member 1 (Homo sapiens), sequence (Q8NER1 whole entry, looked up): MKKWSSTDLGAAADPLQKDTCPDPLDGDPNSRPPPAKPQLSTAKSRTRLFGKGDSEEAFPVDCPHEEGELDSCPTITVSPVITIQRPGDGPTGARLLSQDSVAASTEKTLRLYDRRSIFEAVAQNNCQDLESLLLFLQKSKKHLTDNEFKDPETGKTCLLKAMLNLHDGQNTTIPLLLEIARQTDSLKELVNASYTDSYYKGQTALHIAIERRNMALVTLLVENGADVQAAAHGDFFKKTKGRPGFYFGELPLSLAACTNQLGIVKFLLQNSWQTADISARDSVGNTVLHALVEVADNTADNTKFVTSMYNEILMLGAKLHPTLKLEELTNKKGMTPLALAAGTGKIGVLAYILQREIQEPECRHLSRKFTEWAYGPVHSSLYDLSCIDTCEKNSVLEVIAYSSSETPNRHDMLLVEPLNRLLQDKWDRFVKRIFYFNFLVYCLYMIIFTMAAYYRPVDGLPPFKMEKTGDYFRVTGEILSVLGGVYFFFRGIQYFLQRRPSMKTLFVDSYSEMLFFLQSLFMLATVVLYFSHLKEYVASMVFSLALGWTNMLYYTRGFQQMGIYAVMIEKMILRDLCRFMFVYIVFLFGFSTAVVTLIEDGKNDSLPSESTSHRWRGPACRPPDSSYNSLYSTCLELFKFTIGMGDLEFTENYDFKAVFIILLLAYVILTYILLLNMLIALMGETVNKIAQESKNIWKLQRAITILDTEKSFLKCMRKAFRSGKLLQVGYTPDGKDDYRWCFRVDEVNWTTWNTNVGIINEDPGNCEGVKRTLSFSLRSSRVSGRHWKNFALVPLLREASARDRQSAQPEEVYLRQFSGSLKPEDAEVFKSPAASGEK
# Summary of the method: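 TRPV1-expressing cells loaded with Fluo-8 calcium dye; compounds added and calcium influx read kinetically for 3 min (agonist phase), then capsaicin at EC20 added and read 2 min more for enhancement. Fluorescence ex 480/em 520 nm.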
# [8] = target: D(1A) dopamine receptor (Homo sapiens) (UniProt P21728); test: HTS Assay for Allosteric Agonists of the Human D1 Dopamine Receptor: Primary Screen for Agonists (AID 488981); conditions: Inducible HEK293 T-REx D1 cells, calcium-flux fluorescence, 180 s kinetic; series mostly up to 41.8 µM; also: potency is read from the fitted curve at half-maximal effect
# D(1A) dopamine receptor (Homo sapiens), sequence (P21728 whole entry, looked up): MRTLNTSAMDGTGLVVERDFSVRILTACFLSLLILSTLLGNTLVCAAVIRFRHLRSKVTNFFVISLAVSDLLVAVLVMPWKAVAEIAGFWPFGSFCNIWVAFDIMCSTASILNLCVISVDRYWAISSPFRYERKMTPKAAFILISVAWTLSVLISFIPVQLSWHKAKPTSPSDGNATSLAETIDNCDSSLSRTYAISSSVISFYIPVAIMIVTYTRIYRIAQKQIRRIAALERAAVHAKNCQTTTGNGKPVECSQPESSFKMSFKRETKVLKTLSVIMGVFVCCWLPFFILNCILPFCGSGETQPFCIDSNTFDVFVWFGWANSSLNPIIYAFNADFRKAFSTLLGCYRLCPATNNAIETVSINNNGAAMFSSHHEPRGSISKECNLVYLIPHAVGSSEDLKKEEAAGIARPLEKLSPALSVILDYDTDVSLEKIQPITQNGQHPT
# Summary of the method: (§1)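 Tetracycline-induced HEK293 T-REx cells force-coupled to calcium signalling were incubated overnight at 30 C and dye-loaded at room temperature. Calcium flux over 180 s after compound addition flagged agonists; a further 180 s read after EC20 dopamine flagged potentiators.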
# [9] = target: Thyrotropin receptor (Homo sapiens) (UniProt P16473); test: qHTS Assay for Antagonists of the Thyroid Stimulating Hormone Receptor (AID 488980); conditions: TSHR-expressing cells, cAMP antagonist read-out; series mostly up to 57.5 µM
# Thyrotropin receptor (Homo sapiens), sequence (P16473 whole entry, looked up): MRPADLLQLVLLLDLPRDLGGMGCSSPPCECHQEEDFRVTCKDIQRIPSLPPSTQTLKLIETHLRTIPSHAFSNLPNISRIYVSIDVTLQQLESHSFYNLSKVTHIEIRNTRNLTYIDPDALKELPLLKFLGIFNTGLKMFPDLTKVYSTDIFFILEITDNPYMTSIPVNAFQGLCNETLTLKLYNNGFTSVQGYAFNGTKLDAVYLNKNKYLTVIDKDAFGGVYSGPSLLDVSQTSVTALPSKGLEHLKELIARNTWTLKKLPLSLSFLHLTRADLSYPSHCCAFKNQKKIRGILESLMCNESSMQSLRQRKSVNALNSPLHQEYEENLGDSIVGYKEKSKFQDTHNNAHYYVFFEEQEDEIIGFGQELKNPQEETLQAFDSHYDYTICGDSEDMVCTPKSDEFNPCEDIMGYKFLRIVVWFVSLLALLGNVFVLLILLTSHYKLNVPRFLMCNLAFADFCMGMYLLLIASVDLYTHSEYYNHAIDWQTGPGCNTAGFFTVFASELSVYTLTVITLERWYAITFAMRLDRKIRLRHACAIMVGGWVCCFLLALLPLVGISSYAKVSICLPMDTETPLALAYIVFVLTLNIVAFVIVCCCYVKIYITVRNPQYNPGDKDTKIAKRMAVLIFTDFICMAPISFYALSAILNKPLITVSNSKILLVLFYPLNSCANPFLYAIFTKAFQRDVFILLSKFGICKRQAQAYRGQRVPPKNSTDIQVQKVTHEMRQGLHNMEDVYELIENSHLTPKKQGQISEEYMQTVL
# Summary of the method: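 Inhibition of TSH-stimulated cAMP accumulation was quantified by homogeneous time-resolved FRET in TSHR-transfected HEK293 cells. Agonist: TSH, 4 nM final (EC80).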
# [10] = target: D(1A) dopamine receptor (Homo sapiens) (UniProt P21728); test: HTS Assay for Allosteric Agonists of the Human D1 Dopamine Receptor: Primary Screen for Potentiators (AID 488982); conditions: HEK293 T-REx D1 inducible cells, calcium flux, kinetic fluorescence; series mostly up to 8.37 µM
# Summary of the method: as §1
Structure (SMILES),Potency [1],outcome [2],Potency [3],outcome [4],outcome [5],Potency [6],outcome [7],Potency [8],outcome [9],outcome [10]
CN=C(NC#N)NCCSCc1nc[nH]c1C,inactive,,,,,,,,,
CC(NC(C)(C)C)C(=O)c1cccc(Cl)c1 (configuration not stated),inactive,inactive,inactive,inactive,inactive,inactive,inactive,inactive,,
O=C(CCCN1CCC2(CC1)C(=O)NCN2c1ccccc1)c1ccc(F)cc1,inactive,inactive,,inactive,inactive,,,12.6 µM (active),inactive,inactive
Cc1nnc(SCC2=C(C(=O)O)N3C(=O)[C@@H](NC(=O)Cn4cnnn4)[C@H]3SC2)s1,inactive,,,,,,,,,
CC[N+](CC)(CC)CCOc1cccc(OCC[N+](CC)(CC)CC)c1OCC[N+](CC)(CC)CC,13.4 µM (active),,,,,,,,,
CC(C)(C)NCC(O)c1ccccc1Cl (configuration not stated),inactive,inactive,inactive,inactive,inactive,inactive,inactive,inactive,inactive,inactive
Cc1ncsc1CCCl,inactive,inactive,,inactive,inactive,inactive,,inactive,,
CN(C)C(=O)Oc1ccc[n+](C)c1,inactive,,,,,0.0067 µM (active),,,,
O=C(O)CCCc1ccc(N(CCCl)CCCl)cc1,inactive,inactive,inactive,inactive,,inactive,inactive,inactive,inactive,inactive
C[C@]12CCC(=O)C=C1CC[C@@H]1[C@@H]2CC[C@]2(C)C(=O)CC[C@@H]12,inactive,,,,,,inactive,,inactive,
NCCc1ccc(O)cc1,inactive,inactive,inactive,inactive,inactive,inactive,inactive,inactive,inactive,inactive
CC(C)c1cccc(C(C)C)c1O,inactive,inactive,inactive,inactive,inactive,inactive,inactive,inactive,inactive,inactive
CC(C)C[C@H]1C(=O)N2CCC[C@H]2[C@]2(O)O[C@](NC(=O)[C@@H]3C=C4c5cccc6[nH]c(Br)c(c56)C[C@H]4N(C)C3)(C(C)C)C(=O)N12,,,,,,,,,,inactive
COc1ccc2c(c1OC)C(=O)O[C@H]2[C@@H]1c2cc3c(cc2CCN1C)OCO3,inactive,inactive,,inactive,inactive,inactive,,inactive,inactive,inactive
O=P1(N(CCCl)CCCl)NCCCO1 (configuration not stated),inactive,inactive,inactive,inactive,inactive,0.006 µM (active),inactive,inactive,inactive,inactive
CC(C)N(CCC(C(N)=O)(c1ccccc1)c1ccccn1)C(C)C (configuration not stated),inactive,inactive,inactive,inactive,inactive,inactive,inactive,inactive,inactive,inactive
CC(=O)N1CCN(c2ccc(OC[C@H]3CO[C@](Cn4ccnc4)(c4ccc(Cl)cc4Cl)O3)cc2)CC1,39.8 µM (active),,11.7 µM (active),,,39.8 µM (active),,,,
CN1C(=O)CCS(=O)(=O)C1c1ccc(Cl)cc1 (configuration not stated),inactive,inactive,inactive,inactive,inactive,inactive,inactive,inactive,inactive,inactive
O=c1[nH]oc2c1CCNC2,inactive,inactive,inactive,inactive,inactive,inactive,inactive,inactive,inactive,inactive
CCCCC/C=C\C/C=C\C/C=C\C/C=C\CCCC(=O)NCC(=O)O,inactive,inactive,inactive,inactive,,44.7 µM (active),inactive,inactive,,inactive
CCC1(c2ccc(N)cc2)CCC(=O)NC1=O (configuration not stated),inactive,inactive,inactive,inactive,inactive,inactive,inactive,inactive,,inactive
C=C(C)[C@H]1CN[C@H](C(=O)O)[C@H]1CC(=O)O,inactive,inactive,inactive,inactive,inactive,inactive,inactive,inactive,inactive,inactive
